From PubChem BioAssay (NCI)
This is part of a sample that, as a whole, favours compounds with a hit. Of some 83,000 tested, about 20% had one in any assay.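 Each cell line was grown in a 96-well plate and treated with one concentration of compound for 48 hours. Values below 10 were considered active.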 Calls of active or inactive are those of the source.

What follows are compounds tested on MOLT-4 leukemia (assay: NCI-60 one-dose screen, 48 h (100 = growth as untreated, 0 = no growth, -100 = all killed)). Conditions: 10 µM unless noted.
`CCCCCN1C=C/C(=C\C(=O)N(C)c2ccc(Oc3ccccc3)cc2)c2ccccc21` was tested, and the growth was 70.8% (inactive).
`O=C1Nc2cc(-c3ccc(NC(=O)C4CC4)cc3)ccc2/C1=C/c1ccc[nH]1` was tested, and the growth was 94.7% (inactive).
For `COc1cc2nc(-c3ccc(Cl)cc3)cc(OCCCN3CCCC3)c2cc1OC`, the growth was 40.4% (inactive).
With `CCCCCCOc1ccc(/C=N/Nc2cc(C)nc3ccc(Cl)cc23)cc1` the growth was -26% (active).
With `CCCCOc1ccc(/C(C)=N/Nc2cc(C)nc3ccc(Br)cc23)cc1` the growth was 83.5% (inactive).
With `O=c1[nH]nc(-c2ccccc2)c2sc3ncc(-c4ccc(Br)cc4)n3c12` the growth was 41.7% (inactive).
In the case of `O=C(Nc1ccc(NC(=O)c2cc(=O)[nH]c3ccccc23)cc1)Nc1cccc(Cl)c1`, the growth is reported as 79.7% (inactive).
For `N#Cc1cc(-c2nc3ccccc3s2)c(=O)n(NS(=O)(=O)c2ccccc2)c1N`, the growth was 107% (inactive).
For `COc1ccc(C(=O)/C=C/c2cc3ccccc3n3nnnc23)cc1`, the growth was 103% (inactive).
With `Cc1cccc(NC(=O)Nc2ccc(-n3cnc4cc(-c5ccc(O)cc5)ccc43)cc2)c1` the growth was 13.1% (inactive).
`Nc1n[nH]c2cccc(C#Cc3cccc(C(=O)Nc4cccc(C(F)(F)F)c4)c3)c12` was tested, and the growth was 39.2% (inactive).
`C=C1C(=O)O[C@H]2[C@H]1CC/C(COC(=O)NCC(C)c1ccc(CC(C)C)cc1)=C\CC[C@@]1(C)O[C@@H]21` (stereo partly drawn) was tested, and the growth was -8.4% (active).
`Cc1cc(C(=O)/C=C/c2ccc[nH]2)ccc1-n1ccc(C(F)(F)F)n1` was tested, and the growth was 70.6% (inactive).
In the case of `C=C1C(=O)O[C@H]2[C@H]1CC/C(CNC(=O)/C=C/c1cccc(OC)c1)=C\CC[C@@]1(C)O[C@@H]21`, the growth is reported as -3.23% (active).
With `COc1cc(C2=C(c3cn(C)c4ccccc34)COC2=O)cc(OC)c1OC` the growth was 12.2% (inactive).
In the case of `COc1cc2c(=O)n(CCN)c3c4cc5c(cc4ccc3c2cc1OC)OCO5`, the growth is reported as -26% (active).
In the case of `CCCCCN1C=C/C(=C\C(=O)N(C)c2ccc(OC(F)(F)F)cc2)c2ccccc21`, the growth is reported as 95.8% (inactive).
With `CN(C)CC(O)c1ccc(/C=C/c2ccc(Cl)cc2)cc1` (stereo not drawn) the growth was -29.7% (active).

What follows are compounds tested on SR leukemia in the same assay as above. Conditions: 10 µM unless noted.
For `CCCCCN1C=C/C(=C\C(=O)N(C)c2ccc(Oc3ccccc3)cc2)c2ccccc21`, the growth was 82.1% (inactive).
`O=C1Nc2cc(-c3ccc(NC(=O)C4CC4)cc3)ccc2/C1=C/c1ccc[nH]1` was tested, and the growth was 44.8% (inactive).
In the case of `COc1cc2nc(-c3ccc(Cl)cc3)cc(OCCCN3CCCC3)c2cc1OC`, the growth is reported as 14.5% (inactive).
`CCCOC(=O)N[C@H]1CCc2c(Cl)c(OC)c(OC)c(OC)c2-c2ccc(SC)c(=O)cc21` was tested, and the growth was 4.56% (active).
With `CCCCCCOc1ccc(/C=N/Nc2cc(C)nc3ccc(Cl)cc23)cc1` the growth was -7.39% (active).
With `Nc1c(C(=O)Nc2cccc3cnccc23)sc2nc3c(cc12)CN(Cc1ccccc1)CC3` the growth was 95.5% (inactive).
For `CCCCOc1ccc(/C(C)=N/Nc2cc(C)nc3ccc(Br)cc23)cc1`, the growth was -8.75% (active).
`Cc1cnc(C(=O)Nc2nc3ccc(S(=O)(=O)Nc4ccc(C(C)(C)C)cc4)cc3[nH]2)cn1` was tested, and the growth was 12.3% (inactive).
With `CCN1CCN(CCNc2nccc(-c3c(-c4cccc(OC)c4)nc4occn34)n2)S1(=O)=O` the growth was 96.3% (inactive).
`CCCCOc1ccc(/C=N/Nc2cc(C)nc3ccc(Br)cc23)cc1` was tested, and the growth was -9.77% (active).
With `O=c1[nH]nc(-c2ccccc2)c2sc3ncc(-c4ccc(Br)cc4)n3c12` the growth was 26.1% (inactive).
`O=C(Nc1ccc(NC(=O)c2cc(=O)[nH]c3ccccc23)cc1)Nc1cccc(Cl)c1` was tested, and the growth was 36.2% (inactive).
For `N#Cc1cc(-c2nc3ccccc3s2)c(=O)n(NS(=O)(=O)c2ccccc2)c1N`, the growth was 108% (inactive).
With `Oc1ccc(C(c2ccc(O)cc2)c2ccc(Br)cn2)cc1` the growth was 104% (inactive).
In the case of `CCOC(=O)[C@@H]1CCCN(S(=O)(=O)c2ccc(S(=O)(=O)N(CC)CC)c(F)c2)C1`, the growth is reported as 60.1% (inactive).
In the case of `N#Cc1cccc(-c2ccc3c(c2)NC(=O)/C3=C\c2ccc[nH]2)c1`, the growth is reported as 3.89% (active).
`O=[N+]([O-])c1cc(Br)c2cccc3c2c1CC3` was tested, and the growth was 93.3% (inactive).
With `NS(=O)(=O)c1ccc(Cn2c(SCC(=O)N/N=C/c3ccccc3O)nc3ccccc3c2=O)cc1` the growth was 26.6% (inactive).
For `CCNC(=O)Oc1ccc(/C(=C(\C)c2ccccc2)c2ccc(OCCN(CC)CC)cc2)cc1`, the growth was 26.1% (inactive).
For `COc1ccc(C(=O)/C=C/c2cc3ccccc3n3nnnc23)cc1`, the growth was 92.3% (inactive).
